ssDAF12 agonist – S. stercoralis DAF-12 activation, primary screen; HEK293 ssDAF-12/GRIP1 lit1-tk-luc reporter, luminescence; % of 3 µM dafachronic acid response; activation, % at 6.8 µM; actives 1% (n = 370,000);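 active means activation above the mean over all tested compounds plus 3 SD, cut at about 0.9% in these data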;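 further: 0% = DMSO-only wells and 100% = 3 µM delta7-dafachronic acid wells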
hcDAF12 agonist – activates DAF-12 receptor from parasite H. contortus | AID 652067 | activation, % at 6.8 µM | actives 1.4% (n = 370,000) | HEK293 hcDAF-12 lit1-tk-luc reporter, luminescence; 0% DMSO, 100% Δ7-dafachronic acid;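 active means activation above the mean of all tested compounds plus 3 SD, cut at about 5.5% in these data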;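 further: 100% = response to 3 µM Δ7-dafachronic acid high control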
DAX1 inh – inhibitors of DAX1 repression of SF-1 activated StAR promoter; actives 1.1% (n = 370,000); inhibition, % at 6.8 µM; HEK293T StAR-luciferase reporter, SF-1/DAX-1 repression relief;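 active means inhibition above the mean over all tested compounds plus 3 SD, cut at about 3.6% in these data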;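 further: 0% = DAX-1 cells with DMSO and 100% = cells lacking DAX-1 with DMSO; higher inhibition means more luminescence from relief of DAX-1 repression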
hgDAF-12 ag – agonists of H. glycines DAF-12 nuclear receptor; activation, % at 6.8 µM; actives 1.8% (n = 370,000); HEK293 GAL4-hgDAF12 UAS-luciferase reporter, agonist luminescence; normalized to butyrate control;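 active means activation above a cutoff set at the mean of all screened compounds plus 3 SD, cut at about 10% in these data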;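 further: 0% = DMSO wells and 100% = sodium butyrate wells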
SMARCA2 act – activators of SMARCA2 function. activation, % at 9.1 µM. MG213 cells, MMTV-luciferase reporter, dexamethasone, overnight. AID 652017. actives 1% (n = 370,000); in the data active means activation above about 7.8%;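 further: 0% = vehicle wells and 100% = reference activator wells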
Numbers without * were called inactive. A selection: hits, their analogues and other compounds. The true share with any hit is near 4.2%.

Cc1n[nH]c(C)c1S(=O)(=O)NCCc1c[nH]c2ccccc12 was read as ssDAF12 agonist -1, hcDAF12 agonist 1, DAX1 inh 0, hgDAF-12 ag -2 and SMARCA2 act -3.
Screening C[C@H]1CN([C@@H](C)CO)C(=O)CCCn2cc(nn2)CO[C@@H]1CN(C)C(=O)NC1CCCCC1 returned ssDAF12 agonist -1, hcDAF12 agonist 0, DAX1 inh 4.1*, hgDAF-12 ag 1 and SMARCA2 act -3.
`O=C(NCC(=O)N1CCCCCCC1)c1ccc(Cl)cc1` gave ssDAF12 agonist -1, hcDAF12 agonist 3, DAX1 inh 0, hgDAF-12 ag 12* and SMARCA2 act -1.
`CC(=O)c1cc(-c2cccc(C#N)c2)c(=O)n2c1CCC2` gave ssDAF12 agonist -1, hcDAF12 agonist -1, DAX1 inh 0, hgDAF-12 ag -1 and SMARCA2 act 0.
Screening Cc1cc(C(=O)O)ccc1N/C=C1\CCCC(C)C1=O (stereo unspecified) returned ssDAF12 agonist 1, hcDAF12 agonist 3, DAX1 inh 2, hgDAF-12 ag 11* and SMARCA2 act 4.
`COc1ccc(Sc2cccc(Cl)c2)c(C(=O)O)c1` gave ssDAF12 agonist -1, hcDAF12 agonist 2, DAX1 inh 0, hgDAF-12 ag 1 and SMARCA2 act 1.
For CC1(C)CC(=O)C=C(c2ccc(COC(=O)c3ccccc3)cc2)C1=O the results were ssDAF12 agonist 0, hcDAF12 agonist 3, DAX1 inh 3.9*, hgDAF-12 ag 11* and SMARCA2 act -1.
For CC1=NN(c2ccccc2C)C(=O)C1 the results were ssDAF12 agonist 1.9*, hcDAF12 agonist 0, DAX1 inh 0, hgDAF-12 ag 0 and SMARCA2 act -1.
For Cc1ccc(NC(=O)Nc2nc3ccc(S(C)(=O)=O)cc3s2)cc1 the results were ssDAF12 agonist -1, hcDAF12 agonist -3, DAX1 inh 0, hgDAF-12 ag -2 and SMARCA2 act 1.
Cc1ccc(C(=O)c2c3ccc([N+](=O)[O-])cc3[n+]([O-])n2CCCC(N)=O)cc1 was read as ssDAF12 agonist 0, hcDAF12 agonist 2, DAX1 inh 0, hgDAF-12 ag -3 and SMARCA2 act 0.
Cc1ccc2cn[nH]c2c1[N+](=O)[O-] was read as ssDAF12 agonist 0, hcDAF12 agonist 5.6*, DAX1 inh 0, hgDAF-12 ag 1 and SMARCA2 act -1.
Screening O=C(Nc1nnc(C2CC2)s1)c1cccnc1Oc1ccc(Cl)cc1 returned ssDAF12 agonist -1, hcDAF12 agonist 0, DAX1 inh -1, hgDAF-12 ag -1 and SMARCA2 act -3.
`O=[N+]([O-])c1cccc(CN2CCCCCC2)c1` gave ssDAF12 agonist 0, hcDAF12 agonist -2, DAX1 inh 0, hgDAF-12 ag 2 and SMARCA2 act -4.
`CCCc1cc(C(=O)Nc2cccc(C(C)=O)c2)no1` gave ssDAF12 agonist 1, hcDAF12 agonist 5.9*, DAX1 inh 1, hgDAF-12 ag 4 and SMARCA2 act 7.9*.
For CCOc1ccc(NC(=O)c2ccccc2O)cc1 the results were ssDAF12 agonist 0, hcDAF12 agonist 5, DAX1 inh 3, hgDAF-12 ag 12* and SMARCA2 act 5.
Screening CNC(=S)NNC(=O)c1sccc1C returned ssDAF12 agonist -1, hcDAF12 agonist 0, DAX1 inh 0, hgDAF-12 ag -2 and SMARCA2 act 4.
Cc1ccc(S(=O)(=O)Nc2c(C)nn(C)c2C)c(C)c1 was read as ssDAF12 agonist -1, hcDAF12 agonist -1, DAX1 inh -2, hgDAF-12 ag 4 and SMARCA2 act -2.
O=C(NCC1CCN(C(=O)C(=O)c2cccs2)CC1)c1ccc2c(c1)OCO2 was read as ssDAF12 agonist -1, hcDAF12 agonist 0, DAX1 inh 0, hgDAF-12 ag 1 and SMARCA2 act -1.
N#Cc1ccc(C(=O)NCC2CCN(C(=O)C(=O)c3cccs3)CC2)cc1 was read as ssDAF12 agonist -1, hcDAF12 agonist -1, DAX1 inh -2, hgDAF-12 ag -1 and SMARCA2 act -2.
`COc1cccc(C(=O)n2ccc3ccc(-c4ccc5ccn(Cc6ccccc6)c5c4)cc32)c1` gave ssDAF12 agonist -1, hcDAF12 agonist -2, DAX1 inh 0, hgDAF-12 ag 0 and SMARCA2 act -2.
Screening CCc1c(C)nc(SCC(=O)NNC(=O)c2ccco2)[nH]c1=O returned ssDAF12 agonist 0, hcDAF12 agonist 6.0*, DAX1 inh 1, hgDAF-12 ag 2 and SMARCA2 act 0.
`Cc1ccsc1C1NC(=O)c2c(sc3c2CCN(C)C3)N1` (stereo unspecified) gave ssDAF12 agonist -1, hcDAF12 agonist 0, DAX1 inh 0, hgDAF-12 ag 2 and SMARCA2 act 0.
COC(=O)c1ccc2nc(C3CCCCC3)c(Cc3ccccc3C(F)(F)F)n2c1 was read as ssDAF12 agonist 0, hcDAF12 agonist 2, DAX1 inh 3.6*, hgDAF-12 ag 2 and SMARCA2 act 2.
COCCCNC(=O)C[C@H]1C[C@@]2(C(=O)OC)C(=C[C@H](C(C)C)O[C@@H]2C2CC2)N(Cc2ccccc2)C1=O was read as ssDAF12 agonist -1, hcDAF12 agonist 0, DAX1 inh 1, hgDAF-12 ag 0 and SMARCA2 act -2.
CCCCNc1ncnc2c1cnn2Cc1ccc(Cl)cc1 was read as ssDAF12 agonist -1, hcDAF12 agonist -2, DAX1 inh -2, hgDAF-12 ag 1 and SMARCA2 act -3.
Cn1cccc1C(=O)NCCc1ccc(Cl)cc1 was read as ssDAF12 agonist 0, hcDAF12 agonist 2, DAX1 inh 4.0*, hgDAF-12 ag 5 and SMARCA2 act 4.
For c1cn2cc(CSC3CCCCC3)nc2s1 the results were ssDAF12 agonist 1, hcDAF12 agonist 2, DAX1 inh 2, hgDAF-12 ag 13* and SMARCA2 act 3.
`O=C(/C=C/Nc1ccccc1Oc1ccccc1)c1ccco1` gave ssDAF12 agonist 0, hcDAF12 agonist 5, DAX1 inh 2, hgDAF-12 ag 5 and SMARCA2 act 7.9*.
For Cn1cccc1C(=O)N1CCN(S(=O)(=O)c2cccc3ccccc23)CC1 the results were ssDAF12 agonist -1, hcDAF12 agonist -2, DAX1 inh 0, hgDAF-12 ag -1 and SMARCA2 act 5.
Screening CCCCC[C@@H](C)N1C[C@@H](COCc2ccccc2)Oc2cc(N3CC[C@H](N(C)C)C3)ccc2S1(=O)=O returned ssDAF12 agonist -1, hcDAF12 agonist 0, DAX1 inh 4.1*, hgDAF-12 ag 1 and SMARCA2 act -3.
Screening CCOc1ccccc1C=NN=Cc1ccccc1O returned ssDAF12 agonist 1.1*, hcDAF12 agonist 0, DAX1 inh 0, hgDAF-12 ag -1 and SMARCA2 act -2.

Assay outcomes as filed in PubChem.
